MPTP block: mitochondrial permeability transition pore inhibitors, primary screen, biochemical, isolated mouse mitochondria, absorbance. Ca2+ swelling absorbance, 30 min. inhibition, % at 10 µM. 1.4% of 360,000 active. AID 602449, 2012;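 active = inhibition of 50% or more, scaled per plate between neutral and stimulator controls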
Mot1-301 SUMO: yeast Mot1-301 growth rescue at high temperature, primary screen, SUMOylation pathway inhibitor project, S. cerevisiae, ATP luminescence, 38.5C; S. cerevisiae Mot1-301 growth rescue; percent above DMSO median, 100 means doubled; growth rescue, % at 18.8 µM; 1% of 320,000 active;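 active = every valid replicate shows activation above 250% relative to neutral control wells; inactive = the rest, any valid replicate at or below 250%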
FAS TE block: FAS thioesterase domain inhibitors, primary screen, biochemical, fluorescence intensity, uHTS. recombinant FAS-TE, OMFH fluorogenic substrate, fluorescence endpoint. inhibition, % at 15 µM. 0.67% of 360,000 active. AID 602261, 2012;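 active = compounds whose normalised, plate-corrected inhibition of enzyme fluorescence in the single-dose primary screen is 50% or more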
aDG glyco act: activators of alpha-DG glycosylation, primary screen, uHTS, Pro5-aDG cells, AlphaScreen | alpha-DG glycosylation AlphaScreen (IIH6); 0% Pro5, 100% B10-LARGE cell signal | activation, % at 10 µM | 0.22% of 360,000 active | AID 624168, 2012;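 active = activation of at least 8% versus controls, or a plate z-score of at least 8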;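 note: Pro5 are CHO cells carrying HIG-tagged alpha-DG that lacks glycosylation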
CR mimetic SO: reduction of superoxide in aged yeast, primary screen, HTS; S. cerevisiae aged cells, superoxide DHE fluorescence; stronger effect = lower value; superoxide response (% of plate mean), % at 10 µM; 0.18% of 330,000 active;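 active = superoxide response under a set limit, about three screen SD below normal, cut at about 65% in these data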;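 note: yeast aged for seven days with compound at 30 °C before DHE staining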
Cardio protect: cardioprotection against H2O2-induced cell death, primary screen, uHTS, H9c2 cells, ATPLite luminescence; AID 588492, 2011; 0.63% of 360,000 active; H9c2 cardiomyocytes, H2O2 injury protection, 2 h; protection from H2O2 cell death, % at 20 µM;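 active = compounds giving at least 50% protection of heart cells from peroxide-induced death in the single-dose screen, raw or plate-pattern-corrected value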
aDG glyco conf: alpha-DG glycosylation enhancers, retest, confirmation, single concentration, Pro5-aDG cells. shares compounds with aDG glyco act. IIH6 AlphaLISA; scaled to LARGE-overexpressing B10 cells as 100%. activation, % at 10 µM (by protocol). 17% of 600 active. AID 651671, 2012;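 active = activation of at least 7% in one or more replicates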;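 note: cells exposed to compound for two days before detection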
A number is an active result; n = inactive; x = no result given. Sampled rows, rich in hits. Any-hit rate of the full collection: about 3.8%.

SMILES	MPTP block	Mot1-301 SUMO	FAS TE block	aDG glyco act	CR mimetic SO	Cardio protect	aDG glyco conf
CN(CC(=O)Nc1ccc(F)cc1)CC(=O)N1CCCC1	n	n	n	n	n	n	x
CCC(C)Nc1nc(-c2c[nH]c3ccccc23)cs1 (stereo not given)	n	n	n	7.7	n	n	6.9
CCN(CC(=O)Nc1cc(Cl)ccc1C)C(=O)Cc1sc(C)nc1-c1ccc(F)cc1	n	n	n	n	n	n	x
O=C(c1cnn2c(-c3ccccc3)cc(-c3ccccc3)nc12)N1CCN(Cc2ccccc2)CC1	n	n	n	n	n	n	x
CC(Cc1ccccc1)=NNc1ccc([N+](=O)[O-])cc1[N+](=O)[O-]	n	x	n	n	x	n	x
N#C/C(=C\c1ccc(Oc2ccc(C(F)(F)F)cc2[N+](=O)[O-])cc1)c1nc2ccccc2[nH]1	n	n	n	n	n	n	x
Cc1cccc(C)c1NC(=O)c1ccc(-n2cncn2)nc1	n	n	n	3.8	n	n	n
O=C(CC1SC(=Nc2ccccc2)N(CCc2ccccn2)C1=O)Nc1ccc(F)cc1 (stereo not given)	n	n	n	11	n	n	n
CSc1nc2nc3c(cn2n1)C(=O)CC(c1ccccc1)C3 (stereo not given)	n	n	n	n	n	n	x
O=C(N[C@@H]1CC[C@@H](CCn2cc(-c3ccccc3)nn2)O[C@@H]1CO)c1cnccn1	n	x	x	n	x	x	x
Cc1ccc(N(Cc2cc3ccc(C)cc3[nH]c2=O)C(=O)c2ccco2)c(C)c1	n	n	n	2.4	n	n	n
CCc1cc(C(=O)c2ccc(C)cc2)c(NC(=O)CCl)s1	n	n	n	10	n	n	n
Cc1cccc(S(=O)(=O)c2c(N)n(Cc3ccco3)c3nc4ccccc4nc23)c1	n	n	n	21	n	n	n
CCN1CCN(Cc2ccc(NC(=O)c3cc(NC(=O)C(=O)c4c[nH]c5ccccc45)cc(OC)c3)cc2C(F)(F)F)CC1	n	n	n	n	n	n	x
Cc1ccc(C(=O)N/C(=C\c2ccc(Cl)cc2)C(=O)NCCN2CCOCC2)cc1	n	n	n	n	n	n	x
COc1ccc(N(C)C(=O)c2cc3c(s2)-c2ccccc2S(=O)(=O)C3)cc1	n	n	n	n	n	n	x
Cc1cc(C)n(CCNC(=O)[C@H]2O[C@@H](n3ccc(=O)[nH]c3=O)[C@H](O)[C@@H]2O)n1	n	x	n	21	x	n	n
CCOc1ccc(C(=O)N[C@H](C(=O)Nc2ccc(S(=O)(=O)Nc3nccs3)cc2)C(C)C)cc1	n	n	n	n	n	n	x
CC(=O)Nc1ccc(NC(=O)CSCCc2ccccn2)cc1	n	n	n	4.5	n	n	n
Nc1nc(-c2c[nH]c3ccccc23)cs1	n	n	n	9.1	n	49.3	n
O=C(CN1C(=O)c2ccccc2S1(=O)=O)NCCSCc1ccco1	n	n	n	80	n	n	n
Cc1nnc(SCC(=O)NC2CCCc3ccccc32)n1-c1ccccc1 (stereo not given)	n	n	n	7.0	n	n	n
CCOC(=O)c1ccc(NC(=S)N2CCN(C)CC2)cc1	n	n	n	6.9	n	n	n
CC(C)Cc1ccc(C(C)C(N)=NCCc2ccccc2)cc1 (stereo not given)	n	n	n	n	n	n	x
COc1cc(NC(=S)N2CCN(S(=O)(=O)c3ccc(F)cc3)CC2)cc(OC)c1	n	n	n	14	n	n	n
SMILES	MPTP block	Mot1-301 SUMO	FAS TE block	aDG glyco act	CR mimetic SO	Cardio protect	aDG glyco conf
COc1ccc(-n2c(=O)c(CCC(=O)N3CCC(C)CC3)nc3ccccc32)cc1	n	n	n	n	n	n	x
c1ccc(-c2nnc(CN3CCN(C(c4ccccc4)c4ccccc4)CC3)o2)cc1	n	n	n	6.8	n	n	n
Nc1cc(Cl)ccc1N1CCCC1	n	x	n	n	n	n	x
COc1ccc(Cc2nc(-c3ccc(NC(=O)c4cccnc4)cc3)no2)cc1	n	n	n	7.5	n	n	6.7
CCN(CC)C(=O)NCc1c(C)cc(C)cc1C	n	n	n	46.8	n	n	n
Cc1cccc2nc(-c3cccc(NC(=O)c4ccc(Cl)cc4)c3)cn12	n	n	n	6.5	n	n	n
C#CC1(O)CCC2C3CCC4=Cc5oncc5CC4(C)C3CCC21C (stereo not given)	x	x	n	n	x	n	x
Cc1cccc(CC(=O)N2CCC(N3CCC(C(=O)N4CCOCC4)CC3)CC2)c1	n	n	n	n	n	n	x
CCCCN1CCc2c1nc1ccc(Br)cc1c2N	n	n	n	3.6	n	n	7.8
Cc1cccc(C)c1OCc1cc(C(=O)N2CCC(c3ccncc3)CC2)no1	n	n	n	6.2	n	n	n
CC(=O)c1ccc(S(=O)(=O)NCc2ccc(C(=O)NCC(c3ccccc3)N(C)C)cc2)cc1 (stereo not given)	n	n	n	n	n	n	x
Cc1ccc(O)c(-c2cc(C(=O)NCc3ccc4c(c3)OCO4)[nH]n2)c1	n	n	n	n	n	n	x
Fc1ccc(-c2nc3ccc(Cl)cn3c2Cc2cccc(F)c2)cc1	n	x	n	n	x	n	x
CN1/C(=C\C(=O)c2ccco2)C(C)(C)c2ccccc21	n	n	n	4.3	n	n	n
CCCN(CCC)C(=O)C1CCCN(S(=O)(=O)c2ccc3c(c2)oc(=O)n3C)C1 (stereo not given)	n	n	n	8.0	n	n	n
O=C(Nc1ccc(F)cc1)OCCN1CCN(Cc2ccccc2)CCC1=O	n	n	n	n	n	n	x
Cc1ccc(NC(=O)CCN2C(=O)NC3(CCCC3)C2=O)cc1S(=O)(=O)N1CCOCC1	n	n	n	n	n	n	x
O=C1SCCN1N=Cc1ccc([N+](=O)[O-])o1	n	x	n	7.2	x	n	3.5
CCOC(=O)CCCCCC(=O)Nc1ccc2c(c1)C(=O)N([C@@H](C)CO)C[C@@H](C)[C@H](CN(C)S(=O)(=O)c1cccs1)OCCCC[C@H](C)O2	n	x	n	n	x	n	x
CCc1sc(C(=O)Nc2nccs2)cc1C	n	n	n	n	n	n	x
Cc1ccc(NC(=O)CSC(C)C(=O)OCC(=O)N2CCN(C(=O)c3ccco3)CC2)cc1 (stereo not given)	n	n	n	n	n	n	x
COc1ccc(CN(C(=O)c2ccc3c(c2)OCCO3)C(C(=O)NC2CCCCC2)c2ccc3ncccc3c2)cc1 (stereo not given)	n	n	n	n	n	n	x
Cc1ccc(CN2CC(C(=O)N(CC(C)C)c3c(N)n(Cc4ccccc4)c(=O)[nH]c3=O)CC2=O)cc1 (stereo not given)	n	x	n	n	x	n	x
CC(C(=O)Nc1ccccc1-c1ccccc1)N1CCN(C(=O)c2ccccc2)CC1 (stereo not given)	n	n	n	n	n	n	x
O=C(CCNC(=O)c1ccco1)Nc1ccc(OC(F)F)c(Cl)c1	n	n	n	n	n	n	x

Assay outcomes: PubChem BioAssay, several laboratories
